# Measured values as given in PubChem BioAssay AID588726 (The Scripps Research Institute Molecular Screening Center, 2011).
# Among all 360,000 compounds or so, about 8,200 (2.3%) were called active. The full list was thinned out, with actives kept by preference. Unmarked numbers belong to inactive results. No stated cut-off is given here; in the data, active means inhibition above about 27%; inactive means the rest.
# Target: Fructose-bisphosphate aldolase (Mycobacterium tuberculosis (strain ATCC 25618 / H37Rv)) (UniProt P9WQA3)
# Test: M. tuberculosis aldolase activity blockers – biochemical, fluorescence, strain H37Rv, primary screen (AID 588726);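 further: 0% = vehicle and 100% = reference inhibitor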
# Conditions: purified M. tuberculosis FBA, fluorescence read-out, at 1 µM, active compounds read high
# Chain of Fructose-bisphosphate aldolase (Mycobacterium tuberculosis (strain ATCC 25618 / H37Rv)) (P9WQA3 whole entry, looked up): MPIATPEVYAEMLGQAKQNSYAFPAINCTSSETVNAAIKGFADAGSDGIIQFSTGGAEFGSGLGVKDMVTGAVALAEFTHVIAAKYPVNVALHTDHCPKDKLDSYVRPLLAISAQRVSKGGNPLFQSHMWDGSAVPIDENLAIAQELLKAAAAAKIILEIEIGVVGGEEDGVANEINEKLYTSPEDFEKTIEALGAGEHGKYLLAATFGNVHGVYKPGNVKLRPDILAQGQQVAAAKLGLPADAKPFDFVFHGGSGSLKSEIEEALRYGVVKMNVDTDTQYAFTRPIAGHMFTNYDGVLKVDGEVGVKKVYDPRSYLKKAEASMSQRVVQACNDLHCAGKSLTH
row,Compound,inhibition
1,C1=C(N2CCOCC2)/C(=C/c2nc3ccccc3[nH]2)CC1,14.8%
2,CCOc1ccc(C2C(C#N)=C(N)N(N(C)C)C3=C2C(=O)CCC3)cc1 (centres undefined),-0.23%
3,C/C=C(/C)C(=O)OC1Cc2c(ccc3ccc(=O)oc23)OC1(C)C (centres undefined),26.4%
4,Cc1cc(=O)oc2c(C(=O)c3ccccc3)c(OCC(N)=O)ccc12,0.48%
5,CC(C)Cn1c(N)c(C(=O)COC(=O)C2CCCN2C(=O)c2cccs2)c(=O)n(C)c1=O (centres undefined),2.37%
6,Nc1nc2n(n1)C(c1ccco1)CC(c1ccc(Cl)c(Cl)c1)N2 (centres undefined),30.1% (active)
7,O=C1NC(c2cccc(Cl)c2)Nc2ccccc21 (centres undefined),30.3% (active)
8,C#Cc1cc(N2CCN(C(=O)c3ccoc3)CC2)n2nc(-c3cccc(Cl)c3)cc2n1,51.1% (active)
9,Cn1nc(-c2ccc(Cl)cc2)c2cc(C(=O)NCc3ccco3)sc21,43.5% (active)
10,CCOc1cc(-c2noc(CCC(=O)N3CCOCC3)n2)ccc1OC,1.37%
11,Cc1ccc2nc(/C(C#N)=C\c3ccc(OC(=O)c4cccs4)cc3)[nH]c2c1,36.1% (active)
12,CC(C)C1CCN(C(=O)C2CCC(=O)N(C3CCCCCC3)C2)CC1 (centres undefined),-1.51%
13,CC1(C(=O)NCc2ccco2)Cc2c(-c3ccc4c(c3)OCO4)ccnc2O1 (centres undefined),46.9% (active)
14,Cc1ccc(C(=O)c2coc3ccc(O)c(CN(C)C)c23)cc1,-0.7%
15,CC(=O)Nc1ccc(Sc2ccccc2C(=O)N2CCCC2)cn1,1.32%
16,Cc1cc(C)n(-c2nc(O)cc(=O)[nH]2)n1,-2.32%
17,COc1ccc2nc(Nc3nc4cc5c(cc4s3)OCCO5)sc2c1,58.2% (active)
18,CC[C@@]1(C(=O)OC)N[C@H](CN(C)C(C)=O)[C@@H]2C(=O)N(C)C(=O)[C@@H]21,-0.4%
19,Cc1ccc(Cn2c(C)nc3c(c2=O)c2nc4ccccc4nc2n3Cc2ccco2)cc1,47.6% (active)
20,O=C(Cn1nnc(-c2ccccc2)n1)NC(=O)NC1CCCC1,0.56%
21,CCN(CCn1cccn1)Cc1nc(-c2ccc(C(=O)OC)cc2)no1,0.65%
22,Cc1nn(-c2ncccn2)c2c1C(=O)CC(C)(C)C2Br (centres undefined),4.4%
23,Cc1nccn1-c1ccc(NC(=O)[C@H]2O[C@@H](n3cnc4c(N)ncnc43)[C@H](O)[C@@H]2O)cc1,0.84%
24,O=C1NCC(Nc2ccccc2)C(=O)N1 (centres undefined),-2.44%

row,Compound,inhibition
1,CCN1CCCC1CNC(=O)c1ccc2c(c1)NC(=O)/C(=C\c1ccccc1F)S2 (centres undefined),-6.09%
2,CC(C)(C)OC(=O)NNc1c2ccccc2nc2ccccc12,74.1% (active)
3,COc1ccc(C(=O)N(CCN2CCOCC2)CC(=O)NC2CCCC2)cc1OC,-0.65%
4,COc1ccc(C(=O)OCC(=O)NC(=O)CCSc2ccccc2)cc1,-0.72%
5,O=C(OCC(=O)N1CCc2ccccc21)c1ccc([N+](=O)[O-])cc1,-3.08%
6,COC(=O)COc1cc(C)cc2oc(=O)c3c(c12)CCCC3,28.4% (active)
7,COc1ccc(NC2CC(=O)N(C)C2=O)cc1 (centres undefined),1.09%
8,CCC(C)NCC(=O)Nc1ccc([N+](=O)[O-])cc1C(=O)Nc1ccccc1F (centres undefined),-4.2%
9,COc1ccc2c(c1)c1ncn(Cc3ccccn3)c(=O)c1n2C,159% (active)
10,FC(F)(F)c1ccccc1Cc1c(-c2ccccc2)nc2c3ccccc3ccn12,5.62%
11,COC(=O)c1ccc2nc(-c3cccc(Br)c3)c(Cc3ccc(OC)cc3C)n2c1,2.37%
12,CCN1C(=O)CS/C1=N\c1nccs1,-3.46%
13,COc1ccc2c(c1)N(C)/C(=C1/SC(=S)N(NC(C)=O)C1=O)S2,-4.56%
14,O=C1CC2(CCCC2)Oc2ccc(Cl)cc21,2.17%
15,CCN(CC)CCn1c(N)c(S(=O)(=O)c2ccccc2)c2nc3ccccc3nc21,73.8% (active)
16,COCCCNC(=O)c1ccc(-c2c(C)noc2C)c2ccoc12,1.17%
17,CC1CCCC(NC(=O)COC(=O)[C@@H]2CC(O)CN2S(=O)(=O)c2ccc3c(c2)OCCO3)C1C (some centres undefined),0.53%
18,COc1ccc(-c2nn(-c3ccccc3)cc2CN2CCCO2)c(F)c1,-2.2%
19,O=C(NCCN1CCOCC1)c1cc(Sc2cccc(Cl)c2)nc2ccccc12,-0.13%
20,Cc1ccc2c(C(=O)CN3CCCC3)c(C)[nH]c2c1,-0.06%
21,COCCN(C(=O)CC1CCCCC1)c1c(N)n(CC(C)C)c(=O)[nH]c1=O,2.06%
22,CC1=C(C(=O)N(C(C)C)C(C)C)CC(CC(=O)NCCCCc2ccccc2)C(=O)N1CCC1=CCCCC1 (centres undefined),-1.08%
23,COc1ccc2cc(CCl)c(Cl)nc2c1,0.58%
24,O=C(CNC(=O)c1ccccc1)NCC(=O)OCc1ccc(Cl)cc1,0.34%

row,Compound,inhibition
1,COc1ccc(Cc2nnnn2CC(=O)O)cc1,0.07%
2,Cc1nonc1C1CCCN1C(=O)c1cc(COc2cccc(C(F)(F)F)c2)on1 (centres undefined),-1.66%
3,Cc1cc(OCC(=O)Nc2nccs2)c2c(C)c(C)c(=O)oc2c1,5.31%
4,O=C(CSc1nc2ccccc2c(=O)n1Cc1ccc(F)cc1)NCC1CCCO1 (centres undefined),2.15%
5,Cc1ccc(NC2(C#N)C(=O)Nc3ccccc32)cc1 (centres undefined),-3.14%
6,O=C(COC(=O)CCCN1C(=O)c2cccc3cccc(c23)C1=O)NC1CCS(=O)(=O)C1 (centres undefined),45.1% (active)
7,Cc1ccc(S(=O)(=O)c2nc(NCCCn3ccnc3)sc2Cl)cc1,0.32%
8,COc1cccc(NC(=O)CN(C)CC(=O)Nc2ccc3c(c2)CCC3)c1,55.8% (active)
9,Cn1c(=O)c2c(nc(N3CCOCC3)n2CCNC2=NCCC2)n(C)c1=O,0.36%
10,CCCCNc1nc2ccccc2nc1NS(=O)(=O)c1cccs1,6.38%
11,Cc1ccc(F)c(S(=O)(=O)NC(=O)C2(C)CCN2C(=O)c2ccco2)c1 (centres undefined),-2.4%
12,COc1cc2sc(C)nc2cc1C,4.23%
13,Cn1c(CCc2ccccc2)nnc1SCC(N)=O,-0.79%
14,CCC(C)N(C(=O)CSc1ncnc2c1cnn2-c1ccccc1)C1CCS(=O)(=O)C1 (centres undefined),-2.78%
15,O=C(COC(=O)c1ccc(S(=O)(=O)N2CCCCCC2)cc1)Nc1ccccc1C(F)(F)F,4.5%
16,Cc1ccc(-c2nn(-c3cccc(F)c3)cc2CNCCc2ccncc2)o1,3.67%
17,CCOc1ccc(C(C)=O)cc1COC(=O)CN1C(=O)NC2(CCCC2)C1=O,-0.88%
18,COCCn1c(=O)[nH]c2cc(C(=O)NCc3cccnc3)ccc2c1=O,12.2%
19,O=C(COc1ccc([N+](=O)[O-])cc1Cl)Nc1ccc2[nH]c(=O)[nH]c2c1,-1.08%
20,CC(C)C(OC(=O)c1cccs1)C(=O)NC1CCCCC1 (centres undefined),3.33%
21,O=C(Nc1nncs1)c1ccccc1NS(=O)(=O)c1cccs1,75% (active)
22,COc1ccc2c(CC(=O)OCC(=O)Nc3ccccc3[N+](=O)[O-])coc2c1,2.62%
23,O=C(COC(=O)/C=C/c1ccc(Cl)cc1)NC1CCS(=O)(=O)C1 (centres undefined),-2.05%
24,O=C(Nc1c(-c2ccccc2)nc2c(Br)cc(Br)cn12)c1ccco1,1.02%

row,Compound,inhibition
1,CCCCc1nc(NCCN)c(C#N)c2c1CSC(C)(C)C2,5.12%
2,CCCN(CCc1ccccc1)C1CCc2c(O)cccc2C1 (centres undefined),3.16%
3,O=C(CCc1ccccc1)Nc1nn[nH]n1,2.03%
4,Cc1ccccc1C(=O)N1CCC(C(=O)Nc2ccc(S(=O)(=O)N(C)C(C)C)cc2)CC1,1.27%
5,C[C@H]1CN([C@@H](C)CO)C(=O)CCCn2nncc2CO[C@@H]1CN(C)S(=O)(=O)c1cccc(C#N)c1,1.03%
6,CC1CCCN(S(=O)(=O)c2ccc(-c3ccc(=O)[nH]n3)o2)C1 (centres undefined),3.28%
7,Cc1ccc(C2=NN(C(=O)CSc3nc(N)cc(N)n3)C(c3ccco3)C2)cc1 (centres undefined),0.79%
8,CC1=CC2=NC(=O)CC(C)(C(=O)N(CC(=O)NC(C)(C)C)Cc3ccccc3)N2C=C1 (centres undefined),39.1% (active)
9,CC1(C)OC(=O)C(=CNC(CO)C(=O)O)C(=O)O1 (centres undefined),-1.2%
10,Cc1ccc(N2C(=O)C3N=NN(CC(=O)N4N=C(c5cccc6ccccc56)CC4c4ccccc4)C3C2=O)cc1 (centres undefined),11.4%
11,CCOC(=O)c1sc(/N=C/Nc2nc(C)c(C(=O)OCC)s2)nc1C,2.19%
12,CC(C)c1ccc(/C=C/C(=O)NCCCN2CCOCC2)cc1,0.72%
13,CC(=O)NS(=O)(=O)c1ccc(NC(=O)/C=C/c2ccccc2Cl)cc1,6.43%
14,O=C(CCNC(=O)c1ccc(Br)cc1)NCC(c1ccco1)N1CCCCC1 (centres undefined),-0.35%
15,CC1(C)Oc2ccc3ccc(=O)oc3c2/C(=C/NCCO)C1=O,2.48%
16,Fc1ccc(-c2nnc(CSc3nnc(-c4ccc5c(c4)OCO5)o3)o2)cc1,-2.07%
17,C=Cn1c(C(=O)O)ccc1-c1ccc(OC)cc1,1.98%
18,O=C(NNC(=O)C1CCN(c2ncccn2)CC1)c1ccccc1,1.54%
19,COc1ccccc1C(=O)COC(=O)CNS(=O)(=O)c1ccc(NC(C)=O)cc1,0.46%
20,CC1(C(=O)NCC2CCOCC2)Cc2c(-c3cccc(C(N)=O)c3)ccnc2O1 (centres undefined),-0.46%
21,COc1ccc(C2=NS(=O)(=O)N(C)C(C(=O)N(C)Cc3ccccc3)=C2)cc1,4.86%
22,COC(=O)c1c(-c2cccs2)csc1NC(=O)CSc1ncnc2sc(C)c(C)c12,1.16%
